Inhibition data for 62 molecules are collected here from PubChem BioAssay AID2315 (National Center for Advancing Translational Sciences (NCATS), 2010).

Among all 290,000 compounds or so, about 27,000 (9.3%) were called active. This excerpt belongs to a sample that is enriched for actives. Unmarked numbers belong to inactive results. Cut-off read from the data, not from the text of the source: active = inhibition mostly above about 28% (no sharp cut-off); inactive = mostly below about 43%.

This test is described as follows: A qHTS for Small Molecule Inhibitors of Shiga Toxin. Note: 0% is about no effect. The conditions noted are these: Vero cells, Shiga toxin protein synthesis inhibition reporter; at 38.7 µM, stronger effect = higher value.
Take `O=C(N/N=C/c1cccc([N+](=O)[O-])c1)c1ccncc1`: the inhibition is 22.3%. To `O=C(Nc1cccc(C(=O)N2CCCC2)c1)c1ccccc1` belongs -3.28%; to `Cc1nn(-c2ccccc2)c(Cl)c1C(=O)Nc1ccccc1`, 108% (active); to `COC(=O)c1cccc([N+](=O)[O-])c1CS(=O)(=O)c1ccc(C)cc1`, -10.2%. In the case of `COc1cc(/C=C/C(=O)OCC(=O)Nc2cccc(Oc3ccccc3)c2)ccc1O`, the inhibition is 51.6% (active). For `COc1ccc(C(=O)/C=C/c2cccnc2)c(OC)c1` the value was 0.985%; for `CCOC(=O)c1c(C)[nH]c(C(=O)NCCN2CCOCC2)c1C`, 2.41%; for `Cc1ccc2nc(-c3ccncc3)cc(C(=O)Nc3ccncc3)c2c1`, 11.4%. For `C/C(=N\Nc1ncc(Cl)cc1Cl)c1ccc(S(=O)(=O)NCc2ccco2)cc1` the value was 144% (active). `CCn1c(SCC(=O)Nc2nccs2)nnc1-c1ccncc1`: the inhibition is -7.47%.

In the case of `Cc1nnc(N/N=C/c2cccs2)[nH]c1=O`, the inhibition was 3.51%. For `CC(=O)c1sc(N/N=C\c2ccc(C)cc2)nc1C` the value was 72.3% (active). To `COc1cc(C)c(C)cc1S(=O)(=O)N1CCCc2ccccc21` belongs 16.5%; to `COc1ccc(S(=O)(=O)n2cnc3ccccc32)c(C)c1`, -9.95%. For `O=C(COc1ccc2ccc(=O)oc2c1)NCC(O)c1ccccc1` (configuration not stated) the value was -18.4%; for `O=C(NC1CCCC1)C(c1ccco1)N(C(=O)c1csnn1)c1ccccc1` (configuration not stated), -6.47%. Take `CCCOc1ccc(CNC(=O)C2CCN(c3nn4c(=O)cc(C)nc4s3)CC2)cc1`: the inhibition was -3.64%. As to `O=C(O)c1ccccc1-c1ccccc1C(=O)Nc1nccs1`, the inhibition was 16.1%. For `COc1ccc(N2CCN(S(=O)(=O)c3ccc4c(c3)NC(=O)C(C)C(=O)N4)CC2)cc1` (configuration not stated) the value was -6.85%. For `CC(=O)Nc1ccn(Cc2c(F)cccc2Cl)n1` the value was 64.3% (active); for `O=C(NNS(=O)(=O)c1ccc(F)cc1)C1CCCCC1`, -10.2%; for `CCc1nnc(NC(=O)CSCc2cc(=O)n3cc(C)sc3n2)s1`, 9.5%.

For `O=C1CCCc2nn(-c3ccccc3)nc21`, the inhibition was 54.6% (active). `COc1ccccc1C(=O)Nc1cccc(C(=O)N2CCOCC2)c1`: the inhibition was -11.1%.

`Cc1ccc(NC(=S)Nc2ncccc2C)c(C)c1`: the inhibition was 54.2% (active). To `Cc1ccc(C(=O)NNC2=Nc3cc([N+](=O)[O-])ccc3OC2)cc1` belongs 40.3%. To `FC(F)Oc1ccc(NC(=S)NCc2ccco2)cc1Cl` belongs 9.56%. For `O=C(NCC1CCC(C(=O)O)CC1)OCc1ccccc1` (configuration not stated) the value was -15.3%; for `Cc1ccc2oc(C(=O)N3CCN(C)C[C@@H]3C(C)C)c(C)c2c1`, 42.3% (active).

On to `CC(=O)c1c(C)[nH]c(C(=O)COC(=O)c2cccc(S(=O)(=O)N(C)c3ccccc3)c2)c1C`, for which the inhibition is 8.98%. `CC(=O)Nc1ccc(S(=O)(=O)N(C)c2nc3ccccc3nc2Cl)cc1`: the inhibition is 21.4%. Turning to `O=C(N/N=C/c1ccccn1)c1ccc(S(=O)(=O)N2CCCCCC2)cc1`, the inhibition was 184% (active). For `Cc1nn(C)cc1/C=N/NC(=O)c1sc2ccccc2c1Cl` the value was 25%; for `C=CCNc1ncnc2ccc(Br)cc12`, -28.8%; for `CC1(C)Cc2ccccc2/C(=C/C(=O)c2ccccc2)N1`, -3.39%. For the molecule `Cc1ccnc(N2C(=O)c3ccc([N+](=O)[O-])cc3C2=O)c1`, the inhibition is 2.61%. To `O=C(Nc1ccc(CSc2ccccc2)cc1)c1ccc(CN2CCOCC2)cc1` belongs 7.03%; to `COc1ccc(CCNC(=O)C2CCCN2C(=O)Nc2ccccc2)cc1OC` (configuration not stated), 9.89%.

Regarding `CCCCc1ccc(NC(=O)NCc2cccnc2)cc1`, the inhibition was 6.04%. Regarding `S=C(NCc1ccc(Cl)cc1)NC1CCCCC1`, the inhibition was -6.42%. Take `COCCn1cnc2c1c(=O)n(CC(=O)NN)c(=O)n2Cc1ccccc1`: the inhibition is 14.2%.

With `O=C(c1cc(COc2c(F)cccc2F)on1)N1CCSCC1`, the inhibition is 100% (active). Regarding `O=C(Nc1nc(-c2cccnc2)cs1)c1ccccc1F`, the inhibition was 166% (active). For the molecule `Cc1ccccc1CN1CCNC(=O)C1CC(=O)NCCC1=CCCCC1` (configuration not stated), the inhibition was -8.04%. In the case of `CCOC(=O)c1c(N)nn(C(=O)c2ccccc2)c1-c1ccccc1`, the inhibition is -3.34%. To `CN1CN(C)c2ccc([N+](=O)[O-])c3cccc1c23` belongs 4.19%; to `O=C(c1c(Cl)cccc1Cl)N1CCN(c2cccc3[nH]ccc23)CC1`, -6.91%.

As for `NS(=O)(=O)c1ccc(CCNC(=O)c2nc(CS(=O)(=O)c3ccc(Cl)cc3)no2)cc1`, the inhibition was -2.78%. To `COc1ccc(C(=O)NC2CC2)cc1OC1CCN(Cc2cnn(C)c2)CC1` belongs 14.2%; to `Cc1ccccc1-n1c(C)cc(/C=C2\NC(=O)NC2=O)c1C`, 55.3% (active); to `Cc1ccccc1CC1(CO)CCCN(C(=O)c2cc(-c3ccccc3)no2)C1` (configuration not stated), 51%. To `COc1ccc(NC(=O)c2cccc(Cl)c2)c[n+]1[O-]` belongs -4.4%.

Regarding `O=C(NCc1nnc(SCC(=O)N2CCCCCC2)o1)c1ccc(F)cc1`, the inhibition is -3.11%.

Take `O=c1c2c(nc3cc(-c4cccc(Cl)c4)[nH]n13)CCCC2`: the inhibition is 59.1% (active).

On to `O=C(Oc1cccnc1)c1cc2ccccc2oc1=O`, for which the inhibition was 1.26%.

For the molecule `COc1ccc(/C=C/C(=O)Nc2ccc(C34CC5CC(CC(O)(C5)C3)C4)cc2)cc1OC`, the inhibition was 90.8% (active). For `CCCCC(=O)N/N=C(\C)CC(=O)Nc1cc(Cl)ccc1OC` the value was 2.31%.

On to `Cn1c(=O)c2c(nc(NCCc3ccccc3)n2Cc2ccccc2)n(C)c1=O`, for which the inhibition was -11.5%.

For `O=C1CCC(=O)N(c2ccccc2)N1`, the inhibition is -5.13%. For `CN(c1ccc(O)cc1)c1nc(-c2cccnc2)cs1` the value was 64.4% (active); for `CC(C)(C)Nc1c(N)c(=O)oc2ccccc12`, 10.6%. Turning to `CCn1cc(C(=O)OCC(=O)Nc2cccc(C)c2)c(=O)c2ccc(C)nc21`, the inhibition was 12.3%.
